Reference: PMC12136788
Positions count from the first letter of the chain named. In all, about 5,800 sequences were measured (“enrichment r”: median about 0.54, highest 2% from about 16 on). Only a selection was taken, and the highest values are over-represented in it overall.

B1: chr12:2800410:2800520:+|CDS|ENSG00000004478|unk|total|mutant (ssRNA)
RNA: GGGAGUUCUACAGUCCGACGAUCAAAUACAAGCAAGCUUUACUACAGUAUAAGAAGAUCGUGUCUUGGCUGGAAUAUGAGUCCCGUUUUUCCAAUGAGGAAGCACAGAAAGCACAGGCCCUUCGACUGGCCUCUCACCUCAACCAACAGAGGAUUGAGCAUCA
B2: chr11:46743636:46743700:-|3pUTR|ENSG00000175216|msi1_unk|total|mutant (ssRNA)
RNA: GGGAGUUCUACAGUCCGACGAUCUUGUAAAAUUGUCCUAAUCUUUCCCCGCUUUUUAACCGUUAAUAUCCGAAACUCUUUAACCGUUUUCCUUUCAGUUUGUGAGCUCUUCUCUGUCGCCCUGAAGGGUCACUGUAUUCUGUACAACAGAGGAUUGAGCAUCA
B3: chr2:166409664:166409935:-|three_prime_utr|ENSG00000136546|control|control|control (ssRNA)
RNA: GGGAGUUCUACAGUCCGACGAUCUGUGGUAACAAGCCAAGCUUUUAAUGUCAUUGUUAUGGUUCUUAUAUGUUUCCAAGCAAUAGCCAUGAUGAUAGACACUGAUGUUCAGAGUCUACAAAUGUCCAUUGCUCUCUACUGGAUCAACAGAGGAUUGAGCAUCA
B4: ENSG00000070961:be:win_5601|3pUTR|ENSG00000070961|bound_else_gene|NA|bound_elsewhere_windowed (ssRNA)
RNA: GGGAGUUCUACAGUCCGACGAUCGAGGUAGCAUGAUAUGCUGGAAAGCAUAUUAGACUAGGAGUCAAGACCUGGUUUCUAGUCUUGGUUUUGCCAUUAAUGUGCUGCAUGAUCUUGGGAAAAUCAUUUACCCUAAAUAAGGGUCAACAGAGGAUUGAGCAUCA
B5: chr19:7961171:7961272:-|3pUTR|ENSG00000066044|msi1|FALSE|unique (ssRNA)
RNA: GGGAGUUCUACAGUCCGACGAUCGGCGGGAUUCCCGCUUCUGAAACUCCCCCUGGAGUCUCACUCCCACACAUGCCCAUAGCUAGCAUUCAACAGAGAACUCUGUCUUAAGCUUCAACUGUGAAAAUGAUGACGGGCUUGUAGCAACAGAGGAUUGAGCAUCA
B6: chr8:52110837:52113338:-|three_prime_utr|ENSG00000147488|control|control|control (ssRNA)
RNA: GGGAGUUCUACAGUCCGACGAUCCCCCGGAAUGCAAAGCUCUACUGGAAAGUAUCAAACAGGCAGUGAAGGGUAUCCAUGUGUAGGAUCACAGCGCUGCCGGGCAACAGAAGUUACCAACAGCAGUAAACUCCAGAUGGAUCUCAACAGAGGAUUGAGCAUCA
B7: ENSG00000107863:be:win_4051|CDS|ENSG00000107863|bound_else_gene|NA|bound_elsewhere_windowed (ssRNA)
RNA: GGGAGUUCUACAGUCCGACGAUCGUGCAGGAGGAAAGCACAGUAGACUCCCAGCCAGUGCCAAACAUAGAUCAUUUACUCACCAACAUUGGAAGGACAGGAGUCUCCCCAGGAGAUGUAUCAGAUUCAGCUACUAGUGACUCACAACAGAGGAUUGAGCAUCA
B8: ENSG00000107863:be:win_5501|CDS|ENSG00000107863|bound_else_gene|NA|bound_elsewhere_windowed (ssRNA)
RNA: GGGAGUUCUACAGUCCGACGAUCCUGUAAACCGGUUAAAACCAAAAUGCUCAGCCCAGGACCUUUCCAUCUCAGACUGGCUGGCCAGGGAACGCCUACGCACCAGUACCUCUGACCUUAGCAGAGGAGAAAUCGGAGAUCCCCCAACAGAGGAUUGAGCAUCA
B9: chr3:15254852:15254953:-|3pUTR|ENSG00000131370|msi1|FALSE|unique (ssRNA)
RNA: GGGAGUUCUACAGUCCGACGAUCAAACUGUUAAUUCUGUCACAGCCUGUAUAUUUUAGUCAUUUGUAAAUCUCUUCAUACAAUAGUGACUUCUUUUUUGACUGAUACAGUAUCUUAAUUACAAGGUUAUUUUGUACUUGUCUUCAACAGAGGAUUGAGCAUCA
B10: ENSG00000165219:stop:overlap|stop_codon|ENSG00000165219|stop_codon|NA|stop_codon (ssRNA)
RNA: GGGAGUUCUACAGUCCGACGAUCUACCUAUAGGUAAAGAGAAUUUCUCGUAUUGGAGCUUUCUCUUAAAUCUAAUAUUUCAUUAGCCUUUGUUAUUGCUGAGUGUUUUGGAACAUAUGUUUAAGUACUUGGGAAAGUCUUUCUCAACAGAGGAUUGAGCAUCA
B11: chr10:30313878:30313980:-|CDS|ENSG00000107951|unk|FALSE|unique (ssRNA)
RNA: GGGAGUUCUACAGUCCGACGAUCUGUUUUUAUAUUUAAGCCCUUCAUGUACUUACUCAUUUUUUCUUCUGUGUAAUAAUCUAUAGGGAAGGGAGCAAAACAAACCUGAUUCUUCUCCUCUGUACAUUCAGAAUCCAUUUGAAACAACAGAGGAUUGAGCAUCA
B12: chr2:216672374:216672548:-|3pUTR|ENSG00000115461|msi1|FALSE|unique (ssRNA)
RNA: GGGAGUUCUACAGUCCGACGAUCUUUUUCUUUUUUUUUUUGAAGACAGCAAUAACCACAGUACAUAUUACUGUAGUUCUCUAUAGUUUUACAUACAUUCAUACCAUAACUCUGUUCUCUCCUCUUUUUUGUUUUCAACUUUAACAACAGAGGAUUGAGCAUCA
B13: chr7:123541454:123541562:-|3pUTR|ENSG00000128609|unk|FALSE|unique (ssRNA)
RNA: GGGAGUUCUACAGUCCGACGAUCUCCAUAGUGUCAUUUUAUUUUAGUCAUUAUUGAAUUAUACCAUUUACUCUGUUUUCUUAUAGUCUUAAUUUUAUUAUAUUUUGUUGUUACUGUAUUAUAUUUGAAAACCUUCAAAUUAGACAACAGAGGAUUGAGCAUCA
B14: chr10:117282838:117282939:-|3pUTR|ENSG00000165650|unk|FALSE|bound_elsewhere (ssRNA)
RNA: GGGAGUUCUACAGUCCGACGAUCCCCCUUGUGUUAUUUUUCUUCCUCUUGGUUUUUGAAUUAGUGUUAAAUAGAAUACUGUCUAGAUUCUUAAAAUAUUUUCAUUUCCAUCAUGGUUAUAACAAAUUUGCUGCAUGCCCAAACCAACAGAGGAUUGAGCAUCA
B15: chr10:16593140:16593241:-|3pUTR|ENSG00000148484|unk|FALSE|unique (ssRNA)
RNA: GGGAGUUCUACAGUCCGACGAUCUUAUUUUUCUUUUCACUCUCUUUCUAAUGCUUCCCACCUUACCUUUUAGAUUCUUUUGCUAGGUGGGAGAUUGUUAUAAGGUCUUUAAACCAUUUCCAUUUGUUUCUUUAACAUUACCAACAACAGAGGAUUGAGCAUCA
B16: chr5:113594843:113594944:+|3pUTR|ENSG00000047188|msi1|FALSE|bound_elsewhere (ssRNA)
RNA: GGGAGUUCUACAGUCCGACGAUCCAACAUAAAAUCUUGAGAACCUUCUACUUUCUCUGGGAAAGCAUUAUAUAGUGGUGCAUUAGUUUAGAAAGUCAGCUAUGAUUUUGCCUAUAGUUCUAGUUAUUAGCUUUGGGGUUUUCUCAACAGAGGAUUGAGCAUCA
B17: chr5:113594843:113594944:+|3pUTR|ENSG00000047188|msi1|total|mutant (ssRNA)
RNA: GGGAGUUCUACAGUCCGACGAUCCAACAUAAAAUCUUGAGAACCUUCUACUUUCUCUGGGAAAGCAUUAUACCGUGGUGCAUCCGUUCCGAAAGUCAGCUAUGAUUUUGCCUACCGUUCCCGUUAUCCGCUUUGGGGUUUUCUCAACAGAGGAUUGAGCAUCA
B18: chr1:93361585:93361687:+|3pUTR|ENSG00000117505|unk|FALSE|unique (ssRNA)
RNA: GGGAGUUCUACAGUCCGACGAUCUUUAACUUGUAGUUAUAGUUUACUUAUUGUUUUUAGAAUUACUUUUACAUUUUCCCAACUAGAUGGCCUAGAGUCCAACAUUACCUUUUGAGAUGACAUUAUUGUCUCCAUAAUUGAGUGCAACAGAGGAUUGAGCAUCA
B19: chr2:216672374:216672548:-|3pUTR|ENSG00000115461|msi1|total|mutant (ssRNA)
RNA: B12 RNA with U73C, A74C, U83C, A84C
B20: chr1:93361585:93361687:+|3pUTR|ENSG00000117505|unk|total|mutant (ssRNA)
RNA: B18 RNA with U33C, A34C, U39C, A40C, U57C, A58C, U83C, A84C, U92C, A93C
B21: ENSG00000079335:stop:overlap|stop_codon|ENSG00000079335|stop_codon|NA|stop_codon (ssRNA)
RNA: GGGAGUUCUACAGUCCGACGAUCUUGGUGGAAAUCUUUCAAAAACACAAAACAUGGAACGAUUUGGAGAGGUAAGUUUUCCCUAGGAGAUUCUAUCUUCUUAAAACUGAUGUUCUGCAUUUGUUUCUCAGUUGGACCUAUAUACAACAGAGGAUUGAGCAUCA
B22: chr9:34635388:34635489:-|3pUTR|ENSG00000147955|msi1|FALSE|unique (ssRNA)
RNA: GGGAGUUCUACAGUCCGACGAUCGGGAUAUCCAUGCUUAUGUAUCCAAACACAGAGACCCAUGGGAACAAAUGAGACACAUAUAGAUACUGAGACCUGUGUGUACAGUAGGACCAUGCACUCACACCCAUCUGGAGAGGGAGCCAACAGAGGAUUGAGCAUCA

These binders were tested against MSI1 full-length (mouse, UniProt Q61474 1-362) (assay: nsRBNS (natural sequence RNA bind-n-seq); RBNS binding buffer (assumed for nsRBNS): 25 mM Tris pH 7.5, 150 mM KCl, 3 mM MgCl2, 0.01% Triton X-100, 500 ug/ml BSA, 20 U/ml SUPERase-In, 4 C; UNK is unkempt and MSI1 is Musashi-1; names of the RNAs are library labels; protein concentration not given here; high values mean tight binding).
Chain of MSI1 full-length (Q61474 whole entry): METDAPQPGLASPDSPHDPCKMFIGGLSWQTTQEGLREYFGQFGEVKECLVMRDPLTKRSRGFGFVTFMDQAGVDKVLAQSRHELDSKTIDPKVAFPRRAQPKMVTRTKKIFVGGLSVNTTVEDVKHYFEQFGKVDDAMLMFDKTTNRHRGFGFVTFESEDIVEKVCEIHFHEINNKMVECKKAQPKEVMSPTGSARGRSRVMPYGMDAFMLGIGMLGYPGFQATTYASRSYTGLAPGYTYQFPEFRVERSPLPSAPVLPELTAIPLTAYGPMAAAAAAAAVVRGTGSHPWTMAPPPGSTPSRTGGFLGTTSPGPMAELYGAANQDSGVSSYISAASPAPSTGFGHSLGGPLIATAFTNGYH
For B1, the binding signal was 0.381 enrichment R. Work on B2 yielded a binding signal of 0.866 enrichment R. In the case of B3, the binding signal is reported as 0.263 enrichment R. With B4 the binding signal was 0.263 enrichment R. B5 was tested, and the binding signal was 0.313 enrichment R. B6 gave a binding signal of 0.319 enrichment R. In the case of B7, the binding signal is reported as 1.93 enrichment R. For B8, the binding signal was 0.497 enrichment R. In the case of B9, the binding signal is reported as 0.848 enrichment R. Binder B10 has a binding signal of 1.03 enrichment R. Binder B11 has a binding signal of 1.04 enrichment R. For B12, the binding signal was 21.2 enrichment R. Work on B13 yielded a binding signal of 42.9 enrichment R. Binder B14 has a binding signal of 3.9 enrichment R. B15 showed a binding signal of 10.5 enrichment R. In the case of B16, the binding signal is reported as 31.3 enrichment R. In the case of B17, the binding signal is reported as 0.394 enrichment R. Binder B18 has a binding signal of 56.8 enrichment R. In the case of B19, the binding signal is reported as 7.36 enrichment R. Work on B20 yielded a binding signal of 1.55 enrichment R. In the case of B21, the binding signal is reported as 4.56 enrichment R. B22 showed a binding signal of 0.728 enrichment R.
